In the supplement of paper PMC3334620:
Over roughly 33,000 sequences, “E-score (-0.5 to 0.5)” has its median near -0.015; the highest 2% begin near 0.3. The full list was thinned out, with the highest values kept by preference.

Molecular target: T1, Abf1 (UniProt P14164)
T1 sequence: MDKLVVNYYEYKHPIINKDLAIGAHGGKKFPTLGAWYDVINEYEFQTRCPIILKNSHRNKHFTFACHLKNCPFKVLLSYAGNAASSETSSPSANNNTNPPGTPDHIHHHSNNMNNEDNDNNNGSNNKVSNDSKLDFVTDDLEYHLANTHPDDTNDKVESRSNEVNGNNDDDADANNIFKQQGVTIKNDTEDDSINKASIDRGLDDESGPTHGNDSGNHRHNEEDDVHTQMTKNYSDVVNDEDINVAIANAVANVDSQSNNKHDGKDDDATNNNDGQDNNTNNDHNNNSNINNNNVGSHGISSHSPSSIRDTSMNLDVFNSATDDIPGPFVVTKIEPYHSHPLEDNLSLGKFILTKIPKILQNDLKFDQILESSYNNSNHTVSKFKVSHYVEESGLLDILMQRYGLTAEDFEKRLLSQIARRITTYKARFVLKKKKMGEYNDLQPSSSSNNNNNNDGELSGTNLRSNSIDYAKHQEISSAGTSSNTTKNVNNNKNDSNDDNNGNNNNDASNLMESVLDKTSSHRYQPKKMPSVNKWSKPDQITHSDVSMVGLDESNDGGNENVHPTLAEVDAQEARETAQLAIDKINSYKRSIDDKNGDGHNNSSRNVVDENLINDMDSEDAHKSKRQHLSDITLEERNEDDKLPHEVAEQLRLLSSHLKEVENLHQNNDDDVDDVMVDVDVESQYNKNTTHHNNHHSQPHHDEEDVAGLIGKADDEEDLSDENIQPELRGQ
Assay: PBM E-score (8-mer binding enrichment) (E-score (-0.5 to 0.5)); higher = stronger / more preferred TF binding
Details: protein concentration: 200 nM; construct: GST-full length
Procedure: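 Universal 'all 10-mer' protein binding microarrays (Agilent AMADID 015681) probed with GST-tagged S. cerevisiae TFs (full-length or DBD) made by in vitro transcription/translation (PURExpress), about 100-200 nM. Bound TF was detected with fluorescent anti-GST. Each ungapped 8-mer (which stands for itself and its reverse complement) is scored by the PBM enrichment score (E-score), a modified Wilcoxon-Mann-Whitney statistic from -0.5 to +0.5, computed with the Universal PBM Analysis Suite. Scale: above 0.35 generally sequence-specific binding.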

Sequence	PBM E-score
GATGCCAC	0.049
ACCGTGCG	0.315
GGTCCCAA	-0.136
AATCACCA	0.24
GATCATGA	0.227
AGCCGTAA	0.193
TACGCGCA	0.0188
CGTGTAAC	0.237
AAGTCACT	0.304
AAAACGAA	0.167
GGTACGAA	0.339
GATGACGA	0.265
AATAAATA	0.32
ACGGCGCT	0.09
ACGGAGGG	0.0212
AATGACCT	0.223
ATGTCAGC	0.0322
GCGACGCA	0.196
GAGATATA	0.147
GCTGACAA	0.0133
ATTACGTG	0.176
AACGATAC	0.32
GGATATAC	-0.053
AGTAAATA	0.103
AGCCGTAC	0.238

Sequence	PBM E-score
AGTTCGTA	0.264
AATCACGC	0.127
ATTTCTTG	0.167
GCGTACAA	0.197
GAAACCGC	-0.15
TCTCTGCA	0.0379
GGTACGGA	0.13
CAGCAAGG	-0.192
AAAATCAC	0.352
GAGTGCCA	-0.212
GTATATCA	0.386
AGTGGATC	-0.0658
GCAATGAC	0.245
CAGTAATG	-0.0287
CACGAAAC	0.272
TCATGTCA	0.332
ACCACACA	-0.0452
CGTATAAG	0.349
CTTCGTAC	0.414
GAGCCGTA	0.347
AATAAAAT	0.2
CTCGACAA	-0.0758
AAGGCTTA	-0.214
CAGATGAC	0.058
CACAGTTA	0.164

Sequence	PBM E-score
CACGAGAG	0.0678
GACGAATA	0.232
CGTAGGAG	0.134
AGATGCCC	-0.144
AGTTATCG	0.223
AATAGTGA	0.358
CGTGCACG	0.419
CTATCATC	0.151
TGGGACAA	0.0227
GGGTACGA	0.0568
ATCTCGCG	0.206
CCCACAAC	-0.0362
ACATCACG	0.231
CCCGCTCG	-0.0943
GTCATCAA	0.31
CCACGCGG	-0.0923
TATTGACA	-0.0437
CATCGTCA	0.297
CTCACGTC	0.0288
CTACGTCA	0.146
TAGCGAAA	-0.00307
CTTATCAA	0.164
CACATCAC	0.244
ATTTATCA	0.314
GGTCATTA	0.134

Sequence	PBM E-score
GCCGTAGA	0.371
ACCGCTCA	0.0985
AGGGAAGC	-0.197
GTACGGTA	0.197
GCCACGAA	0.0988
CAGCTTGA	-0.141
CCGTGAAG	0.136
GATCGCCA	0.165
AGCGTGAC	0.186
AGTTCTTC	-0.0427
ACATCACA	0.183
GACGAAGA	0.253
TCAGGCGA	0.0781
AGGTGATG	0.163
CTCACTAC	0.203
GAATACGA	0.253
CATCAGAC	-0.02
TTCCGAAA	0.104
ATGAACCC	-0.0465
AGATGATC	0.176
CTGATGTA	-0.129
ACGCAGCG	-0.162
GGGCTACC	-0.186
GATATATA	0.289
GATGTCAA	-0.0282

Sequence	PBM E-score
ACCACCTA	-0.168
CGGCATAG	0.0597
CAAATGAC	0.144
ATTTAAAT	0.189
CGATATTA	0.326
CTCATTTA	0.0543
ATCGTATC	0.242
GCGTGGCA	-0.0717
CGACGGTA	0.322
ATCACTGC	0.32
CGTACAGC	-0.0515
TAGTGAAA	-0.0802
GGAGATAA	0.0908
AGTGAGAT	0.147
ATAAGTGA	0.3
AGTAGAGC	-0.168
GTTTATGA	0.11
CCGATATC	0.21
ATGTAGAC	-0.0712
AATTCGGA	0.029
CAGCGATA	0.16
CGTTTATA	0.196
ACAGCTCT	-0.248
GCGTGACA	0.369
ACATCCTA	0.0617

Sequence	PBM E-score
ATCTACGG	0.344
CACGATAA	0.296
TCACGTCA	0.331
GTATGTCA	0.394
GCGTACAC	0.0451
ACGCACAC	0.0964
AAGATAAT	0.0926
CCATACGA	0.283
ATTAGTGA	0.365
ATGACATG	0.358
GGTGACAA	0.423
GAGATCGC	0.164
ATGTTCGC	0.00598
CATCACCA	0.176
CGTGATAG	0.221
AGCCGTCC	0.0251
GAGAGGCA	-0.176
AACGAAAA	0.103
AGTGGCGA	0.0606
AGAGACCC	-0.221
CCCTACCA	0.0127
CTCGAGGC	-0.193
ATTCGTAG	0.191
AAATGAAA	0.214
GAATGATC	0.32

Sequence	PBM E-score
GTATGAGA	0.145
GAACAGCC	-0.195
CCCAAAAG	-0.135
CCCGTGCG	0.054
AGCTGCTC	-0.148
ATGTGACA	0.288
ATTCGGTC	0.0175
AGTGACAA	0.439
ATTTTTTA	0.193
CAATCTAC	-0.0654
CAGAGTAG	-0.205
CACTGAGA	-0.104
GAGTAAAC	-0.0509
GTGGAGAA	0.0678
GACTTCTC	0.167
GTGCCATA	-0.14
ACTGCGAT	-0.0827
ATGATCCA	0.0885
CATTACGA	0.128
CTCGAATC	-0.0489
GCGACCAC	0.134
CCTACGTC	0.0219
